High-throughput results as filed in PubChem BioAssay.
The sample as a whole holds a higher share of hits than the screen did.
mHTT CaM bind = mutant huntingtin-calmodulin interaction inhibitors – biochemical, AlphaScreen, primary screen | inhibition, % at 15 µM | AlphaScreen His-mHTT/GST-CaM binding, luminescence | 190,000 compounds, 3.6% hits;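 also: 0% = both proteins with DMSO and 100% = one protein alone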
Pf apPOL block = Pf-apPOL inhibitors, biochemical, fluorescence. Plasmodium falciparum apicoplast DNA polymerase (apPOL). Recombinant Pf-apPOL, molecular beacon fluorescence, 1.5 h. inhibition, % at 10 µM. 210,000 compounds, 0.25% hits. AID 1794808, 2022
Starred values were filed as active, the others as inactive; i = inactive; nt = not tested or not shown; + = active, no number; ! = a repeat was not active. Rule as the data show it: active = inhibition above about 50%; inactive = the rest.

SMILES	mHTT CaM bind	Pf apPOL block
Cc1nc(-c2ccncc2)nc2c1CCC(=O)N2Cc1ccncc1	5.8	14.3
Cc1nnsc1C(=O)N1CCC(CNC(=O)Cc2ccccc2Cl)CC1	0.5	-5.4
COc1cc(/C=C2/SC(=N)NC2=O)cc(Br)c1OCc1ccccc1	68.0*	-5.3
COc1ccc2cc(C3CC(c4ccc(C)cc4)=NN3C(=O)CCC(=O)O)c(Cl)nc2c1 (stereo not drawn)	24.0	-3.4
COc1ccc(C2Nc3ccccc3C3C=CCC32)cc1[N+](=O)[O-] (stereo not drawn)	86.0*	0.3
COc1ccc(CN(CCC2(Cc3ccccc3)CCOC(C)(C)C2)C(C)=O)cc1 (stereo not drawn)	11.8	2.3
Cc1cc(C2CCCN2C(=O)CC(C)C)on1 (stereo not drawn)	-5.8	4.7
CC1=C(C(=O)Nc2ccccn2)C(c2ccc(F)cc2)C2=C(CCCC2=O)N1 (stereo not drawn)	0.0	1.6
C[C@H](c1ccccc1)N1C[C@H](COCc2ccccc2)Oc2cc(N3CCC[C@H]3CO)ccc2S1(=O)=O	-2.5	-7.4
COc1ccc(C(NC(=O)c2cccc(OC)c2)c2cc(Cl)c3cccnc3c2O)cc1 (stereo not drawn)	28.0	-0.8
Nc1cc(C(=O)c2ccc(O)c(N)c2)ccc1O	17.2	-8.2
CN1CCN(C(CNC(=O)CC(C)(C)C)c2ccc(F)cc2)CC1 (stereo not drawn)	-12.0	-6.8
Cc1nn(-c2ccc(C(=O)N3CCOCC3)cc2)c2c1C(=O)CC(C)(C)C2	-1.1	1.4
CCOc1cc(/C=C2\SC(=N)NC2=O)ccc1OCc1ccc(F)cc1	60.0*	-4.0
COc1cc(OC)cc(C2=Cc3ccccc3C(CC(=O)c3ccco3)N2c2ccc(-c3ccc(C(N)=O)cc3)cc2)c1 (stereo not drawn)	99.9*	1.9
O=C(CSCc1cccc2ccccc12)NNC(=S)NC1CC2C=CC1C2 (stereo not drawn)	nt	-108.2
O=C(C[C@H]1C(=O)N(CCc2ccccc2)C[C@@H]1Cc1ccccc1)Nc1ccc(Br)cc1	29.7	-2.5
Cc1ccc(NC(=O)C2CC(=O)N(CCc3c[nH]c4ccc(F)cc34)C2)c(C)c1 (stereo not drawn)	8.2	-2.4
COc1ncccc1CNC(=O)COc1ccccc1	-7.2	-0.8
O=C(Cc1ccccc1)NC1CCCCCC1	-4.9	-4.2
CN(CC(=O)NC1CCCC1)S(=O)(=O)c1ccc2[nH]c3c(c2c1)CCCC3	17.8	-5.6
CC(C)(C)c1ccc(C(=O)Nc2ccc(F)cc2)cc1	-5.2	-1.2
CCOc1ccc(NC(=O)C2CN(S(=O)(=O)c3cccnc3)CC23CCCCC3)cc1 (stereo not drawn)	52.2*	-1.2
Cc1cc2c(c(C)c1Cl)[C@H](c1ccc3c(c1)OCO3)C[C@@H](c1ccccc1)O2	10.0	-6.6
c1coc(-c2nc3sc(-c4ccco4)nc3s2)c1	100.2*	-17.6
SMILES	mHTT CaM bind	Pf apPOL block
CS(=O)(=O)Oc1ccc2c(c1)OC(=Cc1cccc(F)c1)C2=O	-3.8	-6.6
COc1ccc(-c2cc(N3CCN(C(=O)c4snnc4C)CC3)ncn2)cc1	4.3	-1.9
Cc1ccc(S(=O)(=O)Nc2ccc(Br)cc2)cc1C(N)=O	-7.4	-1.6
O=[N+]([O-])c1ccc2[nH]c3c(c2c1)CCCC3NC1CCN(CCc2ccccc2)CC1 (stereo not drawn)	100.3*	-1.4
c1ccc(-n2nnnc2SCSc2nnnn2-c2ccccc2)cc1	-24.6	nt
CCc1ccc(C(=O)Nc2nnc3ccccn23)cc1	58.3*	-10.6
Oc1ccc(-c2[nH]ncc2-c2ccccc2)c(O)c1O	95.6*	-3.1
O=C(c1ccc(F)cc1)N1CCC(CCNS(=O)(=O)c2ccc(Cl)cc2)CC1	55.1*	-0.3
O=C(CN(c1cccc([N+](=O)[O-])c1)S(=O)(=O)c1ccccc1)NC1CC2CCC1C2 (stereo not drawn)	1.1	1.4
CC(C(=O)N1CCC(N2CCc3ccccc32)CC1)c1ccccc1 (stereo not drawn)	68.5*	4.4
CCCN1C(=O)/C(=C2/SC(=N)NC2=O)c2cc(Br)ccc21	5.0	-1.2
CCc1nnc(NC(=O)c2cc(OC)c(OC)c(OC)c2Br)s1	6.0	79.5*
COc1ccc(CCNC(=O)NCC(O)C2CCCCC2)cc1 (stereo not drawn)	-8.5	-2.6
Cc1cccc(N2C(N)=C(C#N)C(c3cccs3)C3=C2CC(C)(C)CC3=O)c1 (stereo not drawn)	33.0	-4.5
COc1ccc(Cl)cc1NC(=O)CSc1nnc(-c2c[nH]c3ccccc23)n1C	54.7*	-11.5
COc1ccc(C2CC(c3cccc([N+](=O)[O-])c3)=NN2C(C)=O)cc1 (stereo not drawn)	19.0	-6.0
CC(C)c1ccc(C2C3=C(CCCC3=O)NC3=C2C(=O)c2ccccc23)cc1 (stereo not drawn)	75.0*	-3.9
CC(C)c1cc(C(=O)Nc2cccc(C#N)c2)nc2ccnn12	-13.8	-0.4
Cc1ccc(C)c(S(=O)(=O)N=C2C=CC(=O)c3ccccc32)c1	96.0*	-2.7
CN1CC=C2C(C#N)=C(N)C(C#N)(C#N)C(c3ccccc3)C2C1 (stereo not drawn)	4.0	0.0
CSCC(C)(O)CNC(=O)c1cc2ccccc2oc1=O (stereo not drawn)	1.0	0.0
COc1ccc(/C=C2/N=C(SC)SC2=O)cc1Br	12.0	-7.6
Cc1cc(=O)[nH]c(-c2ccccc2)n1	nt	-2.5
CCCn1cc2c3c(cccc31)CN(C(=O)c1ccsc1)CC2	39.2	5.4
Cc1ccccc1CSCC(=O)Nc1ccccc1C(=O)NC(C)C	0.5	-8.1
SMILES	mHTT CaM bind	Pf apPOL block
Cc1cc(C)c(S(=O)(=O)N2CCCC(C)(C(=O)NCc3ccc(F)cc3)C2)cc1C (stereo not drawn)	61.5*	0.3
OC(COCCC12CC3CC(CC(C3)C1)C2)CN1CCN(Cc2ccccc2)CC1 (stereo not drawn)	56.6*	-1.4
COc1ccc(-c2ccccc2)cc1NCc1cccs1	55.0*	1.1
CN(C)CC#Cc1ccc(-c2ccn[nH]2)s1	nt	1.5
Cc1ccc(C2=NNC(C)(C3(C)NN=C(c4ccc(C)cc4)S3)S2)cc1 (stereo not drawn)	41.3	nt
S=c1[nH]nc(C2CCCCC2)n1/N=C\C=C\c1ccco1	i	nt
O=C1CCC(=O)N1c1ccc(Oc2ccc(Cl)cc2Cl)cc1	-2.7	1.8
COc1nccc(N2CCC(CC(=O)NCc3ccc(OC)c(OC)c3)CC2)n1	5.2	1.7
COc1ccccc1C1C(C#N)=C(N)SC(N)=C1C#N	7.6	-4.9
CC(C)(C)c1[nH]nc2c1C(c1ccco1)C(C#N)=C(N)O2 (stereo not drawn)	1.0	-0.8
CN(C)c1ccc(CN2CCc3nc(Nc4ccc5c(c4)OCCO5)ncc3C2)cc1	38.7	-0.8
Cc1cc(C)nc(Nc2nc(C(=O)NCCc3c[nH]c4ccccc34)cs2)n1	86.5*	-6.0
COCC(=O)NC1CCc2[nH]c3c(C)cccc3c2C1 (stereo not drawn)	9.9	-2.4
CCC(=O)N1CCN(c2ccc(OC)cc2)C(=O)C1C (stereo not drawn)	-1.3	-1.5
CCN(CC)c1ccc(C2C(C(=O)Nc3ccccn3)=C(C)NC3=C2C(=O)CCC3)cc1 (stereo not drawn)	15.0	-2.4
CC(C)CC1C(=O)N(Cc2cn(CCC3OCCO3)nn2)CCS(=O)(=O)N1Cc1ccc(-c2cccc(N(C)C)c2)cc1 (stereo not drawn)	71.9*	1.5
CC1NC2=C(C(=O)CC(c3ccccc3)C2)C(c2ccc(Br)cc2)C1C#N (stereo not drawn)	-51.0	-2.3
